# Measured values taken from PMC8222333, “AsCas12a ultra nuclease facilitates the rapid generation of therapeutic cell medicines”.
# Columns and labels:
# Test in all cases: Spec-seq (native PAGE EMSA with sequencing of bound and unbound); 25 mM Tris-HCl pH 7.4, 150 mM KCl, 5 mM MgCl2, 10% glycerol, 1 mM DTT, 40 ng/uL salmon sperm DNA; 400 nM Cas12a, 480 nM crRNA, 50 nM library, 37 C 1 h; native PAGE at room temperature; high values mean tight binding
# Settings in all cases: protein: recombinant
# [1] = target: dAsCas12a Ultra (Acidaminococcus sp., UniProt U2UMQ6 1-1307, M537R;F870L;D908A;E993A;D1235A)
# [2] = target: dAsCas12a E174R (Acidaminococcus sp., UniProt U2UMQ6 1-1307, E174R;D908A;E993A;D1235A);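 also: relative affinity from the bound to unbound sequence frequency ratio in Spec-seq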
# [3] = target: dAsCas12a S542R (Acidaminococcus sp., UniProt U2UMQ6 1-1307, S542R;D908A;E993A;D1235A);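 also: relative affinity from the bound to unbound sequence frequency ratio in Spec-seq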
# [4] = target: d-enCas12a (Acidaminococcus sp., UniProt U2UMQ6 1-1307, E174R;S542R;K548R;D908A;E993A;D1235A)
# [5] = target: d-enCas12a-Ultra (Acidaminococcus sp., UniProt U2UMQ6 1-1307, E174R;S542R;K548R;M537R;F870L;D908A;E993A;D1235A);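 also: relative affinity from the bound to unbound sequence frequency ratio in Spec-seq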
Binder,binding signal [1] [lnKA],binding signal [2] [lnKA],binding signal [3] [lnKA],binding signal [4] [lnKA],binding signal [5] [lnKA]
GCTT (dsDNA) DNA 1: GCTATCTAGTGCTCAGTACGCACTGGCTTAGGAAACTTCTGGCAGGACCAGGTCATGAGATCGGAAGAGCACACGTCTGAACTCCAGTCA DNA 2: TGACTGGAGTTCAGACGTGTGCTCTTCCGATCTCATGACCTGGTCCTGCCAGAAGTTTCCTAAGCCAGTGCGTACTGAGCACTAGATAGC RNA: AAUUUCUACUCUUGUAGAUAGGAAACUUCUGGCAGGACC,-8.74,-8.39,-8.31,-5.83,-3.16
GGTA (dsDNA) DNA 1: GCTATCTAGTGCTCAGTACGCACTGGGTAAGGAAACTTCTGGCAGGACCAGGTCATGAGATCGGAAGAGCACACGTCTGAACTCCAGTCA DNA 2: TGACTGGAGTTCAGACGTGTGCTCTTCCGATCTCATGACCTGGTCCTGCCAGAAGTTTCCTTACCCAGTGCGTACTGAGCACTAGATAGC RNA: AAUUUCUACUCUUGUAGAUAGGAAACUUCUGGCAGGACC,-7.78,-8.41,-7.66,-3.21,-0.816
GTGA (dsDNA) DNA 1: GCTATCTAGTGCTCAGTACGCACTGGTGAAGGAAACTTCTGGCAGGACCAGGTCATGAGATCGGAAGAGCACACGTCTGAACTCCAGTCA DNA 2: TGACTGGAGTTCAGACGTGTGCTCTTCCGATCTCATGACCTGGTCCTGCCAGAAGTTTCCTTCACCAGTGCGTACTGAGCACTAGATAGC RNA: AAUUUCUACUCUUGUAGAUAGGAAACUUCUGGCAGGACC,-7.93,-8.87,-7.67,-5.45,-3.14
GTCT (dsDNA) DNA 1: GCTATCTAGTGCTCAGTACGCACTGGTCTAGGAAACTTCTGGCAGGACCAGGTCATGAGATCGGAAGAGCACACGTCTGAACTCCAGTCA DNA 2: TGACTGGAGTTCAGACGTGTGCTCTTCCGATCTCATGACCTGGTCCTGCCAGAAGTTTCCTAGACCAGTGCGTACTGAGCACTAGATAGC RNA: AAUUUCUACUCUUGUAGAUAGGAAACUUCUGGCAGGACC,-8.79,-8.88,-7.55,-4.02,-0.927
GTGT (dsDNA) DNA 1: GCTATCTAGTGCTCAGTACGCACTGGTGTAGGAAACTTCTGGCAGGACCAGGTCATGAGATCGGAAGAGCACACGTCTGAACTCCAGTCA DNA 2: TGACTGGAGTTCAGACGTGTGCTCTTCCGATCTCATGACCTGGTCCTGCCAGAAGTTTCCTACACCAGTGCGTACTGAGCACTAGATAGC RNA: AAUUUCUACUCUUGUAGAUAGGAAACUUCUGGCAGGACC,-8.66,-8.98,-8.04,-5.78,-3.14
GGGA (dsDNA) DNA 1: GCTATCTAGTGCTCAGTACGCACTGGGGAAGGAAACTTCTGGCAGGACCAGGTCATGAGATCGGAAGAGCACACGTCTGAACTCCAGTCA DNA 2: TGACTGGAGTTCAGACGTGTGCTCTTCCGATCTCATGACCTGGTCCTGCCAGAAGTTTCCTTCCCCAGTGCGTACTGAGCACTAGATAGC RNA: AAUUUCUACUCUUGUAGAUAGGAAACUUCUGGCAGGACC,-8.93,–,-8.02,-5.68,-3.47
GGTT (dsDNA) DNA 1: GCTATCTAGTGCTCAGTACGCACTGGGTTAGGAAACTTCTGGCAGGACCAGGTCATGAGATCGGAAGAGCACACGTCTGAACTCCAGTCA DNA 2: TGACTGGAGTTCAGACGTGTGCTCTTCCGATCTCATGACCTGGTCCTGCCAGAAGTTTCCTAACCCAGTGCGTACTGAGCACTAGATAGC RNA: AAUUUCUACUCUUGUAGAUAGGAAACUUCUGGCAGGACC,-8.59,-8.64,-8.19,-5.45,-2.7
GGTC (dsDNA) DNA 1: GCTATCTAGTGCTCAGTACGCACTGGGTCAGGAAACTTCTGGCAGGACCAGGTCATGAGATCGGAAGAGCACACGTCTGAACTCCAGTCA DNA 2: TGACTGGAGTTCAGACGTGTGCTCTTCCGATCTCATGACCTGGTCCTGCCAGAAGTTTCCTGACCCAGTGCGTACTGAGCACTAGATAGC RNA: AAUUUCUACUCUUGUAGAUAGGAAACUUCUGGCAGGACC,-8.4,-8.96,-8.74,-3.44,-0.971
